The values below come from PubChem BioAssay.

The source made the active and inactive calls.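 How the source made its calls, unless noted: active means visual image review flags a hit and inhibition of aggregation exceeds 20%; inconclusive means visual hit but inhibition at or below 20%; inactive means no hit on visual image review.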

Assay [1] is described as follows: inhibitors of TNFa-induced NFkB p65 translocation, primary screen, imaging, HUVEC, MLSMR starter and 10KST1 sets (AID 438;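 active means inhibition above 20% together with a positive visual image hit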;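 further: compound added about 3h40 before a 20 min TNFalpha stimulation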;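 on inhibition: signal is the nuclear over cytoplasmic p65 intensity ratio per well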). The note with it: HUVEC TNFa-induced p65 nuclear translocation; cell count: measured here: nuclei count (cytotoxicity indicator), at 2.08 µM; inhibition: at 2 µM, stronger effect = higher value, 0% TNFa-plus-vehicle, 100% no-TNFa wells.
The nature of assay [2]: inhibitors of mutant huntingtin aggregation, primary screen, imaging, exon1htt(103Q)mCFP cells, high-content imaging (AID 483).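 Further: compound exposure lasted 3 days before fixation.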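 On nuclei count: percent of the per-plate median nuclei count of sample wells.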 The following applies: exon1htt(103Q)mCFP cell line, aggregate imaging, at 2 µM; inhibition of aggregation: stronger effect = higher value; nuclei count: measured here: cell count, toxicity.
Assay [3] in a line: inhibitors of E-selectin induction by TNFa, primary screen, imaging, HUVEC, immunofluorescence, MLSMR starter and 10KST1 sets (AID 487;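 active means visually confirmed hit in the image check and inhibition above 20%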;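 on inhibition: signal is fraction of cell area covered by stained E-selectin grains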;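 on nuclei count: 100% = median nuclei count of all wells on the same plate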). The note with it: HUVEC TNFalpha-induced E-selectin immunofluorescence imaging, at 2 µM; inhibition: stronger effect = higher value; nuclei count: measured here: cell number, toxicity.
Assay [4] addresses Voltage-gated potassium channel subunit beta-2 (Rattus norvegicus) (UniProt P62483). Nature of the assay: KvBeta enzyme negative modulators, primary screen, biochemical, NADPH fluorescence (AID 622;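 active means fluorescence slope higher than the sample average by over 3 SD, cut at about -0.22 in these data, passing the limit was not always enough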;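 further: slope of raw intensity against log time taken from 70 to 1610 s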). The following applies: recombinant KvBeta, 4-cyanobenzaldehyde reduction, at 10 µM, stronger effect = higher value.
For assay [5] the target is unchanged. The assay is described as follows: KvBeta positive modulators, primary screen, biochemical, NADPH fluorescence (AID 623;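 active means NADPH fluorescence slope more negative than the mean of all samples by about 3 SD, 99.7% confidence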;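 further: fluorescence intensity change per second fitted from 20 to 320 s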). The note with it: Recombinant KvBeta, NADPH fluorescence decrease slope, 10 min; at 10 µM; stronger effect = lower value.
In assay [6] the target is Alpha-2C adrenergic receptor (Homo sapiens) (UniProt P18825). The assay is described as follows: modulators of alpha2C/GIRK thallium flux, primary screen, cell-based, HEK293 alpha2C/GIRK1/2 (AID 624;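 active means fluorescence slope after compound addition differing from the mean of all screened samples at 99.7% confidence, in either direction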;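 further: slope of fluorescence ratio to pre-addition baseline per second over 15 to 24 s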). The note with it: thallium flux BTC fluorescence, at 10 µM, actives lie on both sides.
Assay [7] is described as follows: inhibitors of Sendai virus-induced IRF3 signaling, primary screen, TLR/RLR signaling modifier project, cell-based, Sendai virus stimulus, luciferase, 10K MLSCN set (AID 602276;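 active means inhibition at or above 50% at 10 µM; inactive means inhibition below 50%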;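 further: firefly luciferase from ISG56 promoter only with Renilla not read in this screen; 0% = Sendai virus plus DMSO and 100% = medium plus DMSO without virus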). The following applies: HEK293 RL24 IRF3 luciferase reporter, at 10 µM, stronger effect = higher value. For orientation: In a reporter assay the amount or activity of a reporter protein is the signal.

Assay [8] can be described thus: inhibitors of poly I:C-induced TLR3 signaling, primary screen, cell-based, poly I:C stimulus, luciferase, 10K MLSCN set (AID 602277;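 active means inhibition of the reporter signal at or above 50%; inactive means inhibition below 50%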). The following applies: HEK293-TLR3 RL24 IRF3 luciferase reporter, at 10 µM, stronger effect = higher value.

Chain of Alpha-2C adrenergic receptor (Homo sapiens) (P18825 whole entry, looked up): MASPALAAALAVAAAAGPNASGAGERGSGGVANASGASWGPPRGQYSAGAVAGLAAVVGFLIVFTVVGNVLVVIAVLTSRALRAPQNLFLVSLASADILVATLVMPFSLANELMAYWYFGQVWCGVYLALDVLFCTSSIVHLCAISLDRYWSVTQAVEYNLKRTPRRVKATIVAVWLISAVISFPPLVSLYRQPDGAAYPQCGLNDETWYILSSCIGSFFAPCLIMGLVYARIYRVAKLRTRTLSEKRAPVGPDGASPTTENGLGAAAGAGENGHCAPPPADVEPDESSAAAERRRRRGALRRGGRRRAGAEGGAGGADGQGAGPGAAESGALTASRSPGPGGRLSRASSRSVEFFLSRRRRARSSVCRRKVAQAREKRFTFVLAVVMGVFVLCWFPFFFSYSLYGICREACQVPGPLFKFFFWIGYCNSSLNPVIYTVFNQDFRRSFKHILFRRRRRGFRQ
Chain of Voltage-gated potassium channel subunit beta-2 (Rattus norvegicus) (P62483 whole entry, looked up): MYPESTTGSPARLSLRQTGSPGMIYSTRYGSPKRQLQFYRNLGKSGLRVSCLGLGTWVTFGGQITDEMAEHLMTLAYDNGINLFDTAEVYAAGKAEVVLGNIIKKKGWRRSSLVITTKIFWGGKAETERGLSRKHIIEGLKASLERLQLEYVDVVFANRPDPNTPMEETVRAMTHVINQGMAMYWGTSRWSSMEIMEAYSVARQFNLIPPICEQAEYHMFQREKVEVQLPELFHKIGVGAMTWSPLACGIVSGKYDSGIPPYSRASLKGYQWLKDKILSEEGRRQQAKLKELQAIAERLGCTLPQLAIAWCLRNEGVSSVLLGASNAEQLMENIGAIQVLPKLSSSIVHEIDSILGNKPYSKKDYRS

Consider `Cc1ccc(C(=O)Nc2ccc(Cl)cn2)cc1S(=O)(=O)N1CCOCC1`, for which the cell count in assay [1] came to 568. Also, the inhibition in assay [1] was -10.1% (inactive); in assay [3], -12.7% (inactive); in assay [7], -6.64% (inactive); in assay [8] it was -36% (inactive). Besides, the inhibition of aggregation in assay [2] is -0.1% (inactive). Moreover, the values for the nuclei count in assay [2] and in assay [3] were 112% and 102%, respectively. Moreover, the fluorescence slope in assay [4] was -0.503 (inactive). Further, the NADPH fluorescence slope in assay [5] was 9.5e-06 (inactive). Also, the slope in assay [6] is 0.00409 (inactive).
Regarding `COC(=O)CCC(=O)Nc1ccc(S(=O)(=O)N2CCCCCC2)cc1`, the cell count in assay [1] came out at 743. The inhibition in assay [1] is 16.7% (inactive); in assay [3] it was 34.8% (inactive); in assay [7], 8.32% (inactive); in assay [8], 24.1% (inactive). Also, the inhibition of aggregation in assay [2] was -20.5% (inactive). The nuclei count came to 97.4% in assay [2] and 116% in assay [3]. Also, in assay [4], the fluorescence slope was -0.496 (inactive). Further, in assay [5], the NADPH fluorescence slope is -5.3e-05 (inactive). For the same molecule, the slope in assay [6] is 0.00616 (inactive).
In the case of `Cc1c(NC(=O)c2ccc(Br)o2)c(=O)n(-c2ccccc2)n1C`, the cell count in assay [1] was found to be 366. Further, the inhibition in assay [1] is -5.9% (inactive); in assay [3], -74% (inactive); in assay [7] it was 9.74% (inactive); in assay [8] it was 34.3% (inactive). Besides, the inhibition of aggregation in assay [2] is -13.4% (inactive). For the same molecule, the nuclei count in assay [2] came to 114%; in assay [3], 129%. Moreover, the fluorescence slope in assay [4] is -0.436 (inactive). In addition, the NADPH fluorescence slope in assay [5] was -2.6e-05 (inactive). In addition, the slope in assay [6] was 0.00344 (inactive).
Turning to `c1ccc(OCc2nc3ccccc3[nH]2)cc1`, the cell count in assay [1] turned out to be 443. Further, the inhibition is -6.5% (inactive) in assay [1], -77.6% (inactive) in assay [3], -47.4% (inactive) in assay [7] and -118% (inactive) in assay [8]. Moreover, the inhibition of aggregation in assay [2] was 9.8% (inactive). Moreover, the nuclei count in assay [2] turned out to be 75.8%; in assay [3] it was 132%. Besides, the fluorescence slope in assay [4] was -0.392 (inactive). Moreover, the NADPH fluorescence slope in assay [5] is -5.8e-05 (inactive). Moreover, the slope in assay [6] is 0.00568 (inactive).
Consider `C=CCn1c(SCC(=O)NCC2CCCO2)nc2scc(-c3ccco3)c2c1=O` (centres undefined), for which the cell count in assay [1] was 557. Also, the inhibition is -10.3% (inactive) in assay [1], 28.1% (inactive) in assay [3], 11.9% (inactive) in assay [7] and 13.5% (inactive) in assay [8]. Further, in assay [2], the inhibition of aggregation was -29.4% (inactive). Moreover, the nuclei count worked out at 98.5% in assay [2] and 98.7% in assay [3]. Besides, in assay [4], the fluorescence slope is -0.459 (inactive). Also, in assay [5], the NADPH fluorescence slope is -0.000271 (active). Further, the slope in assay [6] was 0.00487 (inactive).
In the case of `CC(C)(C)c1cc(CCC(=O)N2CCNCC2)c(C(C)(C)C)cc1O`, the cell count in assay [1] worked out at 557. Further, the inhibition is -31.3% (inactive) in assay [1], -57% (inactive) in assay [3], 13.9% (inactive) in assay [7] and 27.5% (inactive) in assay [8]. In addition, the inhibition of aggregation in assay [2] is 18.7% (inactive). Besides, the nuclei count in assay [2] was found to be 102%; in assay [3], 101%. Besides, in assay [4], the fluorescence slope was -0.411 (inactive). Besides, in assay [5], the NADPH fluorescence slope is -9e-05 (inactive). Moreover, the slope in assay [6] is 0.00515 (inactive).
`Cc1ccc(-n2ncc3c(=O)[nH]c(SC(C)C)nc32)cc1`: the cell count in assay [1] turned out to be 716. Moreover, the inhibition in assay [1] is -23.9% (inactive); in assay [3] it was -18.4% (inactive); in assay [7], 7.08% (inactive); in assay [8], 21.6% (inactive). Further, the inhibition of aggregation in assay [2] is 2.6% (inactive). The nuclei count in assay [2] worked out at 82.4%; in assay [3], 126%. Further, the fluorescence slope in assay [4] is -0.455 (inactive). The NADPH fluorescence slope in assay [5] was -4.4e-06 (inactive). Further, the slope in assay [6] is 0.0066 (inactive).
Consider `CCCn1c(=NC(C)=O)c(C#N)cc2c(=O)n3cccc(C)c3nc21`, for which the cell count in assay [1] amounted to 462. The inhibition is -0.9% (inactive) in assay [1], -35.4% (inactive) in assay [3], -11.4% (inactive) in assay [7] and 1.19% (inactive) in assay [8]. Moreover, the inhibition of aggregation in assay [2] was 0.6% (inactive). The nuclei count in assay [2] was found to be 99.9%; in assay [3] it was 131%. Moreover, the fluorescence slope in assay [4] is -0.0531 (inactive). The NADPH fluorescence slope in assay [5] was -1e-05 (inactive). The slope in assay [6] was 0.0086 (inactive).
As to `O=c1oc2ccccc2c2nccnc12`, the cell count in assay [1] amounted to 410. Further, the inhibition was 2.1% (inactive) in assay [1], -5.2% (inactive) in assay [3], 5.7% (inactive) in assay [7] and 27.5% (inactive) in assay [8]. Moreover, the inhibition of aggregation in assay [2] is 2.2% (inactive). Besides, the nuclei count in assay [2] was 104%; in assay [3] it was 107%. Moreover, the fluorescence slope in assay [4] was -0.456 (inactive). In addition, in assay [5], the NADPH fluorescence slope is -3.3e-05 (inactive). The slope in assay [6] is 0.00253 (inactive).

As usually defined, the inhibition is the change of the read-out against control, counted positive when it falls.
